Experimental data taken from publication PMC8384837, “Expanding the binding specificity for RNA recognition by a PUF domain”.
Substitutions are numbered along the chain they refer to.

Tests used:
Assay in all cases: yeast three-hybrid, YBZ-1, SC-Leu-His + 0.5 mM 3-AT, 4 days
Settings in all cases: tags: N-Gal4 AD-HA kept; label: inside an RPR1-promoter hybrid RNA with tandem MS2 sites; ssRNA
PUM1 PUF domain R5-RSQ = PUM1 PUF domain R5-RSQ (Homo sapiens, UniProt Q14671 828-1176, C1007R;R1008S)
Outline: (§1)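 The interaction score is the logarithmic change in variant frequency from input to selection. It uses log2, with a pseudocount of 1 for absent variants, and frequencies came from PCR-amplified, Illumina-sequenced repeat regions. The libraries were Pumilio-1 PUF domains randomized at the three base-contacting residues per repeat, co-expressed with matching RNA elements in strain YBZ-1 (LexA–MS2 coat fusion, HIS3 reporter). Plating lasted four days on SC-Leu (input) or SC-Leu-His + 0.5 mM 3-AT (selection).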

PUM1 PUF domain R5-RCV = PUM1 PUF domain R5-RCV (Homo sapiens, UniProt Q14671 828-1176, C1007R;R1008C;Q1011V)
Outline: as §1

PUM1 PUF domain R5-RHV = PUM1 PUF domain R5-RHV (Homo sapiens, UniProt Q14671 828-1176, C1007R;R1008H;Q1011V)
Outline: as §1

PUM1 PUF domain R5-RMG = PUM1 PUF domain R5-RMG (Homo sapiens, UniProt Q14671 828-1176, C1007R;R1008M;Q1011G)
Outline: as §1

PUM1 PUF domain R3-EFT = PUM1 PUF domain R3-EFT (Homo sapiens, UniProt Q14671 828-1176, C935E;R936F;Q939T)
Outline: as §1

PUM1 PUF domain R6-IWL = target: T1, PUM1 PUF domain R6-IWL (Homo sapiens, UniProt Q14671 828-1176, N1043I;Y1044W;Q1047L)
T1 sequence: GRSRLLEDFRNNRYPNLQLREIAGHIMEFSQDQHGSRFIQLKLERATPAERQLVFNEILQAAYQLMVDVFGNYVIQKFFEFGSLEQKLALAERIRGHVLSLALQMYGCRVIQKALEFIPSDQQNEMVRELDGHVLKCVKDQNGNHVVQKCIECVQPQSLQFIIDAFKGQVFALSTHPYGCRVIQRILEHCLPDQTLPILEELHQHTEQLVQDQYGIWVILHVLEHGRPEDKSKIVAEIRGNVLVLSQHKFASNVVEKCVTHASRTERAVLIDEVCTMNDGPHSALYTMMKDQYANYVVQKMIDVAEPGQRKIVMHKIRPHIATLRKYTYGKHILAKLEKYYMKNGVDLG
Outline: as §1

PUM1 PUF domain R6-HHR = target: T2, PUM1 PUF domain R6-HHR (Homo sapiens, UniProt Q14671 828-1176, N1043H;Y1044H;Q1047R)
T2 sequence: T1 sequence with I216H, W217H, L220R
Outline: as §1

PUM1 PUF domain R4-SRM = PUM1 PUF domain R4-SRM (Homo sapiens, UniProt Q14671 828-1176, N971S;H972R;Q975M)
Outline: as §1

PUM1 PUF domain R3-VFY = PUM1 PUF domain R3-VFY (Homo sapiens, UniProt Q14671 828-1176, C935V;R936F;Q939Y)
Outline: as §1

PUM1 PUF domain R4-EPS = PUM1 PUF domain R4-EPS (Homo sapiens, UniProt Q14671 828-1176, N971E;H972P;Q975S)
Outline: as §1

PUM1 PUF domain R4-GHF = PUM1 PUF domain R4-GHF (Homo sapiens, UniProt Q14671 828-1176, N971G;Q975F)
Outline: as §1

PUM1 PUF domain R4-ANS = PUM1 PUF domain R4-ANS (Homo sapiens, UniProt Q14671 828-1176, N971A;H972N;Q975S)
Outline: as §1

PUM1 PUF domain R4-GCC = PUM1 PUF domain R4-GCC (Homo sapiens, UniProt Q14671 828-1176, N971G;H972C;Q975C)
Outline: as §1

PUM1 PUF domain R8-HWV = PUM1 PUF domain R8-HWV (Homo sapiens, UniProt Q14671 828-1176, N1122H;Y1123W;Q1126V)
Outline: as §1

PUM1 PUF domain R3-RRS = PUM1 PUF domain R3-RRS (Homo sapiens, UniProt Q14671 828-1176, C935R;Q939S)
Outline: as §1

PUM1 PUF domain R1-QWK = PUM1 PUF domain R1-QWK (Homo sapiens, UniProt Q14671 828-1176, S863Q;R864W;Q867K)
Outline: as §1

PUM1 PUF domain R1-RRA = PUM1 PUF domain R1-RRA (Homo sapiens, UniProt Q14671 828-1176, S863R;Q867A)
Outline: as §1

PUM1 PUF domain R1-RLM = PUM1 PUF domain R1-RLM (Homo sapiens, UniProt Q14671 828-1176, S863R;R864L;Q867M)
Outline: as §1

PUM1 PUF domain R4-CNA = PUM1 PUF domain R4-CNA (Homo sapiens, UniProt Q14671 828-1176, N971C;H972N;Q975A)
Outline: as §1

PUM1 PUF domain R5-EAC = PUM1 PUF domain R5-EAC (Homo sapiens, UniProt Q14671 828-1176, C1007E;R1008A;Q1011C)
Outline: as §1

## GGCUAGAACUAGUGGAUCCCCCGGCGCCCGGCGGCUCGAGCCCGGGUAAGUGUCAAUAGUCUGCAUGCCGCCGGGCGCCAUGCCUGCAGGUCGACUCUAGAAAACAUG
PUM1 PUF domain R5-RSQ
  binding signal: 4.6 log2 enrichment (interaction score)
PUM1 PUF domain R5-RCV
  binding signal: 2.81 log2 enrichment (interaction score)
PUM1 PUF domain R5-RHV
  binding signal: 5.74 log2 enrichment (interaction score)
PUM1 PUF domain R5-RMG
  binding signal: 2.42 log2 enrichment (interaction score)

## GGCUAGAACUAGUGGAUCCCCCGGCGCCCGGCGGCUCGAGCCCGGGUAAGUGUAAGUAGUCUGCAUGCCGCCGGGCGCCAUGCCUGCAGGUCGACUCUAGAAAACAUG
PUM1 PUF domain R3-EFT
  binding signal: 3.92 log2 enrichment (interaction score)

## GGCUAGAACUAGUGGAUCCCCCGGCGCCCGGCGGCUCGAGCCCGGGUAAGUGUAAAUAGUCUGCAUGCCGCCGGGCGCCAUGCCUGCAGGUCGACUCUAGAAAACAUG
PUM1 PUF domain R5-RSQ
  binding signal: 1.05 log2 enrichment (interaction score)
PUM1 PUF domain R6-IWL
  binding signal: 3.09 log2 enrichment (interaction score)
PUM1 PUF domain R6-HHR
  binding signal: 5.44 log2 enrichment (interaction score)
PUM1 PUF domain R4-SRM
  binding signal: 3.86 log2 enrichment (interaction score)
PUM1 PUF domain R5-RHV
  binding signal: 2.87 log2 enrichment (interaction score)
PUM1 PUF domain R3-VFY
  binding signal: 6.12 log2 enrichment (interaction score)
PUM1 PUF domain R4-EPS
  binding signal: 3.28 log2 enrichment (interaction score)
PUM1 PUF domain R3-EFT
  binding signal: 4.71 log2 enrichment (interaction score)
PUM1 PUF domain R4-GHF
  binding signal: 4.42 log2 enrichment (interaction score)
PUM1 PUF domain R4-ANS
  binding signal: 2.16 log2 enrichment (interaction score)
PUM1 PUF domain R4-GCC
  binding signal: 1.5 log2 enrichment (interaction score)
PUM1 PUF domain R8-HWV
  binding signal: 3.05 log2 enrichment (interaction score)

## GGCUAGAACUAGUGGAUCCCCCGGCGCCCGGCGGCUCGAGCCCGGGUAAGUGUUAAUAGUCUGCAUGCCGCCGGGCGCCAUGCCUGCAGGUCGACUCUAGAAAACAUG
PUM1 PUF domain R5-RSQ
  binding signal: 4.05 log2 enrichment (interaction score)
PUM1 PUF domain R5-RHV
  binding signal: 5.95 log2 enrichment (interaction score)

## GGCUAGAACUAGUGGAUCCCCCGGCGCCCGGCGGCUCGAGCCCGGGUAAGUGUAAUUAGUCUGCAUGCCGCCGGGCGCCAUGCCUGCAGGUCGACUCUAGAAAACAUG
PUM1 PUF domain R3-RRS
  binding signal: 3.9 log2 enrichment (interaction score)
PUM1 PUF domain R3-VFY
  binding signal: 5.89 log2 enrichment (interaction score)
PUM1 PUF domain R3-EFT
  binding signal: 2.45 log2 enrichment (interaction score)

## GGCUAGAACUAGUGGAUCCCCCGGCGCCCGGCGGCUCGAGCCCGGGUAAGUGUAAAUCGUCUGCAUGCCGCCGGGCGCCAUGCCUGCAGGUCGACUCUAGAAAACAUG
PUM1 PUF domain R1-QWK
  binding signal: 5.98 log2 enrichment (interaction score)
PUM1 PUF domain R1-RRA
  binding signal: 2.68 log2 enrichment (interaction score)
PUM1 PUF domain R1-RLM
  binding signal: 3.34 log2 enrichment (interaction score)

## GGCUAGAACUAGUGGAUCCCCCGGCGCCCGGCGGCUCGAGCCCGGGUAAGUGUAAAUGGUCUGCAUGCCGCCGGGCGCCAUGCCUGCAGGUCGACUCUAGAAAACAUG
PUM1 PUF domain R1-RLM
  binding signal: 1.69 log2 enrichment (interaction score)

## GGCUAGAACUAGUGGAUCCCCCGGCGCCCGGCGGCUCGAGCCCGGGUAAGUGUACAUAGUCUGCAUGCCGCCGGGCGCCAUGCCUGCAGGUCGACUCUAGAAAACAUG
PUM1 PUF domain R4-SRM
  binding signal: 2.16 log2 enrichment (interaction score)
PUM1 PUF domain R4-ANS
  binding signal: 2.23 log2 enrichment (interaction score)
PUM1 PUF domain R4-CNA
  binding signal: 2.26 log2 enrichment (interaction score)
PUM1 PUF domain R4-GCC
  binding signal: 1.75 log2 enrichment (interaction score)

## GGCUAGAACUAGUGGAUCCCCCGGCGCCCGGCGGCUCGAGCCCGGGUAAGUGUGAAUAGUCUGCAUGCCGCCGGGCGCCAUGCCUGCAGGUCGACUCUAGAAAACAUG
PUM1 PUF domain R5-EAC
  binding signal: 3.49 log2 enrichment (interaction score)

## GGCUAGAACUAGUGGAUCCCCCGGCGCCCGGCGGCUCGAGCCCGGGUAAGUGUAUAUAGUCUGCAUGCCGCCGGGCGCCAUGCCUGCAGGUCGACUCUAGAAAACAUG
PUM1 PUF domain R4-SRM
  binding signal: 2.54 log2 enrichment (interaction score)
PUM1 PUF domain R4-ANS
  binding signal: 2.51 log2 enrichment (interaction score)
PUM1 PUF domain R4-CNA
  binding signal: 1.78 log2 enrichment (interaction score)
PUM1 PUF domain R4-GCC
  binding signal: 3.64 log2 enrichment (interaction score)

## GGCUAGAACUAGUGGAUCCCCCGGCGCCCGGCGGCUCGAGCCCGGGUAAGUGUAAAUUGUCUGCAUGCCGCCGGGCGCCAUGCCUGCAGGUCGACUCUAGAAAACAUG
PUM1 PUF domain R1-RRA
  binding signal: 1.49 log2 enrichment (interaction score)
PUM1 PUF domain R1-RLM
  binding signal: 3.95 log2 enrichment (interaction score)

## GGCUAGAACUAGUGGAUCCCCCGGCGCCCGGCGGCUCGAGCCCGGGUAAGCGUAAAUAGUCUGCAUGCCGCCGGGCGCCAUGCCUGCAGGUCGACUCUAGAAAACAUG
PUM1 PUF domain R8-HWV
  binding signal: 4.26 log2 enrichment (interaction score)
